Drawing on PubChem BioAssay, this text covers composite z-score and z-score for five compounds.

The source made the active and inactive calls. Unless noted, no rule for the calls is given here.

A short description of assay [1]: anti-His antibody binders, primary screen, artefact control for SMM control protein annotation, biochemical, small-molecule microarray, 635 nm fluorescence (AID 1128).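 Also: score merges feature fluorescence with signal-to-noise for each printed compound spot.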 The following applies: anti-His Alexa647 antibody binding, higher = more signal.
The subject of assay [2] is Human papillomavirus type 1a E7 protein (residues 1-88). Put plainly: HPV1a E7 small-molecule binders, primary screen, biochemical, small-molecule microarray, residues 1-88, 635 nm (AID 1129). The following applies: small-molecule microarray binding, fluorescence 635 nm; higher = more signal.
Assay [3] has as its target Focal adhesion kinase 1 (Homo sapiens) (UniProt Q05397). The assay can be described thus: small-molecule microarray binders of FAK, primary screen, biochemical, 635/667 nm fluorescence, BSA, DTT (AID 1130).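 Also: composite of spot emission at 667 nm and signal to noise over triplicate slides.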 As to conditions: PTK2 binding, 635 nm fluorescence, higher = more signal.
The test system of assay [4] is Fibrinogen (Alexa647-labelled). Put plainly: fibrinogen binders on compound microarrays, profiling panel, artefact control for SMM control-protein annotation, biochemical, small-molecule microarray, 635/667 nm fluorescence (AID 1131).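 Also: z-score merges 667 nm fluorescence with per-spot signal-to-noise over triplicate slides.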 As to conditions: fibrinogen-A647 binding fluorescence, higher = more signal.
Assay [5] deals with Follistatin (Homo sapiens) (UniProt P19883). Put plainly: follistatin binders on small-molecule microarrays, primary screen, biochemical, small-molecule microarray, 635/667 nm fluorescence (AID 1132). As to conditions: FST binding, 635 nm fluorescence, higher = more signal.
Sequence of Follistatin (Homo sapiens) (P19883 whole entry, looked up): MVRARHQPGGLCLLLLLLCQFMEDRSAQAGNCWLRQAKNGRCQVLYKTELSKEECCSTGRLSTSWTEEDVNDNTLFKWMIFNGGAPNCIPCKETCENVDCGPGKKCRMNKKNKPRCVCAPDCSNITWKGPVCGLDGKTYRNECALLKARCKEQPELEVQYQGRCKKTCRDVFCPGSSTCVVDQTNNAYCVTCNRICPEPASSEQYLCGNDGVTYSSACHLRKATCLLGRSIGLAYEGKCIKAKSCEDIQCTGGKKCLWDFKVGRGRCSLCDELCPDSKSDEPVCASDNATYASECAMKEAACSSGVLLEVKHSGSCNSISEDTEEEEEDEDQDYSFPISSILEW
The target of assay [6] is Fibroblast growth factor 2 (Homo sapiens) (UniProt P09038). Put plainly: FGF2 binders on small-molecule microarrays, primary screen, biochemical, small-molecule microarray, 635/667 nm fluorescence (AID 1133). As to conditions: small-molecule microarray binding, FGF2, fluorescence 635/667; higher = more signal.
Sequence of Fibroblast growth factor 2 (Homo sapiens) (P09038 whole entry, looked up): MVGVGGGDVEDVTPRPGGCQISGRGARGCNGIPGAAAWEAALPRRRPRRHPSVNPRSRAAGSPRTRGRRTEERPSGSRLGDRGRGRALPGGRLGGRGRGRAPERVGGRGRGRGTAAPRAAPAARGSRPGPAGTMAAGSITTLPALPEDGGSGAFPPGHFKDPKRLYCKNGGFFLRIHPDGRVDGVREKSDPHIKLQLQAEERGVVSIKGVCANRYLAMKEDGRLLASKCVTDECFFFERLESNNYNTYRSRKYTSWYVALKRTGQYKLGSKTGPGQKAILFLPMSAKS
A short description of assay [7]: mitochondrial membrane potential change in A549 cells, profiling panel, cell-based, JC-1 fluorescence, basal, 24 h, 100 nL (AID 1138).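 Also: A549 lung adenocarcinoma cells under basal conditions with no added stimulus; test concentration not given here.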 The following applies: higher = more signal.
Assay [8] deals with Lefty1. The assay can be described thus: Lefty1 binders on small-molecule microarrays, primary screen, biochemical, small-molecule microarray, 635/667 nm fluorescence (AID 1139). As to conditions: small-molecule microarray binding, fluorescence 635/667; higher = more signal.
Assay [9] has as its system wheat germ agglutinin (Triticum aestivum), Alexa647-labelled. The assay can be described thus: wheat germ agglutinin binders on compound microarrays, profiling panel, artefact control for SMM control-protein annotation, biochemical, small-molecule microarray, 635/667 nm fluorescence (AID 1140).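 Also: score merges 667 nm feature emission with signal to noise over triplicate slides.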 As to conditions: WGA-A647 binding, 635 nm fluorescence, higher = more signal.

Assay [10] concerns the target Luciferin 4-monooxygenase (Photinus pyralis) (UniProt P08659). Put plainly: firefly luciferase enzyme inhibitors, primary screen, biochemical, luminescence, purified enzyme, 2006 set (AID 1141).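 Also: cell-free assay with purified firefly luciferase at 100 ng per well in PBS; test concentration not given here.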 The following applies: SteadyGlo luminescence, 30 min, higher = more signal, called active from +8 up or from −8 down.
For assay [11], the system named is Wnt5a (protein binding on small-molecule microarray). The assay can be described thus: Wnt5a binders on small-molecule microarray, primary screen, biophysical, 635/667 nm fluorescence (AID 1142).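 Also: fluorescence read at 667 nm with signal to noise per printed feature.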 As to conditions: 635 nm fluorescence, higher = more signal.
Assay [12] can be described thus: cell viability in Huh7 cells, primary screen, cytotoxicity control for HCV replication inhibitor project, CellTiter-Glo luminescence, basal, 48 h (AID 1143).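 Also: Huh7 hepatoma cells carrying a hepatitis C replication reporter with no stimulus; test concentration not given here.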 As to conditions: Huh7 HCV replicon, higher = more signal, called active from +8 up or from −8 down. On the technique in general: In ATP-based viability assays light output follows the ATP content of the culture.

A short description of assay [13]: P. aeruginosa biofilm formation inhibitors, primary screen, PAO1 strain, BacTiter-Glo luminescence, LB-PBS (AID 1144). As to conditions: 12 h, higher = more signal.
Assay [14] is described as follows: CREB reporter modulators without forskolin, primary screen, cell-based, PC12, CRE-LacZ reporter, unstimulated (AID 1145). As to conditions: no forskolin, luminescence, 4.5 h, higher = more signal, called active from +8 up or from −8 down.
A short description of assay [15]: CREB reporter modulators under forskolin, primary screen, cell-based, PC12, CRE-LacZ reporter, forskolin-stimulated (AID 1146).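 Also: PC12 cells with 6xCRE LacZ reporter stimulated by forskolin 10 µM; beta-galactosidase reporter signal reflecting CREB driven transcription.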 As to conditions: luminescence, 4.5 h, higher = more signal, called active from +8 up or from −8 down.
The target of assay [16] is Streptavidin (Streptomyces avidinii) (UniProt P22629). Put plainly: streptavidin binders on small-molecule microarray, primary screen, artefact control for SMM compound annotation, biophysical, 635/667 nm fluorescence (AID 1147).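 Also: signal reflects streptavidin binding to arrayed compounds as a control protein.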 The following applies: streptavidin binding, higher = more signal.
Sequence of Streptavidin (Streptomyces avidinii) (P22629 whole entry, looked up): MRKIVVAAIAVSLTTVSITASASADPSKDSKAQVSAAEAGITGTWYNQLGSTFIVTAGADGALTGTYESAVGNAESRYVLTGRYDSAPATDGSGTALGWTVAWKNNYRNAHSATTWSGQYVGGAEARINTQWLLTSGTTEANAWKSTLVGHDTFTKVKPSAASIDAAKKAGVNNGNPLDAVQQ
A short description of assay [17]: small-molecule binders of probe aInhba, primary screen, biochemical, small-molecule microarray, 635/667 nm fluorescence (AID 1148).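 Also: score merges 667nm spot fluorescence with signal-to-noise for antibody binding to printed compounds.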 As to conditions: higher = more signal.
The target in assay [18] is Torsin-1A (Homo sapiens) (UniProt O14656). The assay can be described thus: torsin A binders from cell lysate, primary screen, small-molecule microarray, wild-type, 635/667 nm (AID 1149). The following applies: COS7 hTOR1A-WT lysate, 635 nm fluorescence, higher = more signal.
Sequence of Torsin-1A (Homo sapiens) (O14656 whole entry, looked up): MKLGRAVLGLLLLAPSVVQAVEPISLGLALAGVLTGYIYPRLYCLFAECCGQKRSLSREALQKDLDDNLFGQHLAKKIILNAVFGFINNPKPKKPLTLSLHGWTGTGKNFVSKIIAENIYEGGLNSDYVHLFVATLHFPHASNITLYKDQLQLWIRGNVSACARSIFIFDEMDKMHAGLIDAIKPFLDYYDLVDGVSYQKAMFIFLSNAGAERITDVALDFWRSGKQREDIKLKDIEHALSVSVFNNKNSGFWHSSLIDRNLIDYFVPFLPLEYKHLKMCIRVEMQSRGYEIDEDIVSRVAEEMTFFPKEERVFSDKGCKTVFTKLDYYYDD
The target is the same in assay [19]. Put plainly: small-molecule binders of mutant TOR1A in lysate, primary screen, cell lysate, small-molecule microarray, COS7 lysate, 635/667 nm fluorescence (AID 1150).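 Also: score pools 667 nm emission and signal to noise measuring lysate protein binding.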 As to conditions: COS7 hTOR1A mutant lysate, 635 nm fluorescence, higher = more signal.
The subject of assay [20] is Sonic hedgehog protein (Shh). The assay can be described thus: small-molecule binders of Shh protein, primary screen, biochemical, small-molecule microarray, 635/667 nm fluorescence (AID 1151).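 Also: Shh protein binding to compounds spotted on small-molecule microarray slides; score combines spot fluorescence intensity with signal-to-noise across triplicate slides.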 As to conditions: small-molecule microarray binding, 635 nm fluorescence; higher = more signal.

Sequence of Luciferin 4-monooxygenase (Photinus pyralis) (P08659 whole entry, looked up): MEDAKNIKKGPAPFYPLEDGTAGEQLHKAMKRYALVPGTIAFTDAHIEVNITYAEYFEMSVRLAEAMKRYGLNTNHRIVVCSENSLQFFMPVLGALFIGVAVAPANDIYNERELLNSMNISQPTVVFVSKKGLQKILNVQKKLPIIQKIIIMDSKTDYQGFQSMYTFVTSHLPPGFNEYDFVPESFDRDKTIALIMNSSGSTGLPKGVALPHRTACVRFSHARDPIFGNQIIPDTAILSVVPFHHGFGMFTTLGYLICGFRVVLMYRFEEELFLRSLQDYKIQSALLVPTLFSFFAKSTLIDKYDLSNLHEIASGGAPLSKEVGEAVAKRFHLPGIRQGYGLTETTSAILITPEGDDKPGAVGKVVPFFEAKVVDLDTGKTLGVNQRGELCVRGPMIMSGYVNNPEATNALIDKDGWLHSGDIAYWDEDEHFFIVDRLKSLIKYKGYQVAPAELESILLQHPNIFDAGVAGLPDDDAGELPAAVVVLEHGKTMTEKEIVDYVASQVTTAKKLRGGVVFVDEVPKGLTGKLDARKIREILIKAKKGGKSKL
Sequence of Focal adhesion kinase 1 (Homo sapiens) (Q05397 whole entry, looked up): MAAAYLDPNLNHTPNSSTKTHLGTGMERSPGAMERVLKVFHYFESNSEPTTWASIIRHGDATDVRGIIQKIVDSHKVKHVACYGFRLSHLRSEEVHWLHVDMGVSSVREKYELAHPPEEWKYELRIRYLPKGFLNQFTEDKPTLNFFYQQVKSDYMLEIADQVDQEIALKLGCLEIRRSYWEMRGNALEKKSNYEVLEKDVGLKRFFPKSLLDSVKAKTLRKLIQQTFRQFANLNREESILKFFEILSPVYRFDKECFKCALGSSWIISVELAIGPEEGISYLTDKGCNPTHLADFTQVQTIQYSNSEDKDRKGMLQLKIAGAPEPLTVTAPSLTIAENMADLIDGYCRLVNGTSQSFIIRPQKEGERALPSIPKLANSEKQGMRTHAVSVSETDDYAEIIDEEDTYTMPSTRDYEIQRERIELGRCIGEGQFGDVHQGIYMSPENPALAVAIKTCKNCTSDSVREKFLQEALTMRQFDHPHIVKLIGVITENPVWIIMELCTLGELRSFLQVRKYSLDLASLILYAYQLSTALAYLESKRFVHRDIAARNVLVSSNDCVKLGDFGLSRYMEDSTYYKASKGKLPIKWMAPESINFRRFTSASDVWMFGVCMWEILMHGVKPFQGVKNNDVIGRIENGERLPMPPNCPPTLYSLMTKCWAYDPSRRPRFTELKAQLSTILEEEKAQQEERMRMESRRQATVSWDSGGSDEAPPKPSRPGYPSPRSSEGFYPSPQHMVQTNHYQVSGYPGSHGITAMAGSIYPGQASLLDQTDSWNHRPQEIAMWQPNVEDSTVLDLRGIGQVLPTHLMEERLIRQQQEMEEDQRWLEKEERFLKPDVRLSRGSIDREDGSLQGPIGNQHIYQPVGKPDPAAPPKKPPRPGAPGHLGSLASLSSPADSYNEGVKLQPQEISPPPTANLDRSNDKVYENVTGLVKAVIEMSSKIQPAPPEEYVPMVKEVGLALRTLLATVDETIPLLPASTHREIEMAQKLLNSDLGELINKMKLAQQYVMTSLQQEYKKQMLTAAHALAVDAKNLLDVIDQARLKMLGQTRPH

In the case of `CC(c1ccccc1)C(O)C1C=CC2C(=O)N(c3ccccc3)C(=O)C2N1Nc1ccccc1F` (stereo not given), the composite z-score in assay [1] was 1.35; in assay [2], 1.2; in assay [3], 0.583; in assay [4], 0.994; in [5] it was 0.473; in [6], -0.645. Also, the composite z-score in [8] was 0.226; in assay [9], 0.439; in [11], 0.0426; in assay [16] it was 0.527; in assay [17], -0.125; in [18] it was -0.468. The composite z-score was 0.0393 in [19] and -0.0558 in assay [20]. The z-score in assay [7] was -0.673; in assay [10], 1.94 (inactive); in [12], -2.63 (inactive); in assay [13] it was -1.29 (inactive); in [14] it was 0.173 (inactive); in assay [15] it was 0.406 (inactive).
Regarding `COCCOC(=O)N1C(=O)[C@@]2(c3cc(C#Cc4ccc(OC)cc4)ccc31)[C@H](c1ccc(O)cc1)N1[C@H](c3ccccc3)[C@H](c3ccccc3)OC(=O)[C@H]1[C@@H]2C(=O)N1CCN(c2ncccn2)CC1`, the composite z-score in [1] came to 1.23; in assay [2] it was 1.18; in [3], 0.351; in assay [4], 0.624; in assay [5], 1.36; in assay [6] it was 0.712. Besides, the composite z-score is 0.604 in [8]; 0.584 in assay [9]; -0.0114 in assay [11]; 0.0875 in [16]; 0.199 in [17]; 0.487 in [18]. Further, the composite z-score in [19] was determined as 0.651; in assay [20], 0.982. For the same compound, the z-score was -0.863 in assay [7]; 0.384 (inactive) in assay [10]; -0.949 (inactive) in assay [12]; -0.166 (inactive) in assay [13]; -0.114 (inactive) in assay [14]; 0.75 (inactive) in [15].
Take `CN(C)CCCCCCNC(=O)[C@@H]1C[C@@H]2C(=O)NCC(=O)N2[C@@H]1c1cccc(OCCO)c1`: the composite z-score in [1] was found to be 2.96; in assay [2], 1.28; in assay [3], 0.446; in [4], 0.232; in [5], 1.34; in [6] it was 0.826. Further, the composite z-score in assay [8] was 1.36; in assay [9], -0.0165; in assay [11] it was 1.21; in assay [16], 0.312; in assay [17], 0.105; in assay [18], 1.14. Besides, the composite z-score in [19] came to 2.07; in assay [20], 1.64. Also, the z-score in [7] was 0.295; in assay [10], -0.791 (inactive); in [12] it was 0.105 (inactive); in [13] it was -0.418 (inactive); in assay [14], -0.549 (inactive); in assay [15], -0.832 (inactive).
In the case of `O=C1O[C@@H](c2ccccc2)[C@@H](c2ccccc2)N2[C@@H](c3ccc(O)cc3)[C@]3(C(=O)Nc4ccccc43)[C@@H](C(=O)NC[C@H](O)c3ccccc3)[C@H]12`, the composite z-score is 2.07 in [1]; -0.366 in assay [2]; 0.0943 in [3]; -0.406 in assay [4]; 1.02 in assay [5]; 0.797 in [6]. The composite z-score in [8] was 0.266; in [9] it was 0.0576; in assay [11], 0.062; in [16], -0.26; in assay [17] it was -0.176; in assay [18], -1. Besides, the composite z-score stood at 0.371 in assay [19] and 0.142 in assay [20]. Besides, the z-score in assay [7] was 0.411; in assay [10], 0.807 (inactive); in [12], -2.34 (inactive); in assay [13] it was 0.184 (inactive); in assay [14] it was 0.0921 (inactive); in assay [15], 0.175 (inactive).
For the compound `COCCCNC(=O)[C@]1(Cc2ccccc2N=[N+]=[N-])N=C(c2ccc(OCCCO)cc2)O[C@@H]1c1ccccc1CN=[N+]=[N-]`, the composite z-score in assay [1] is 2.33; in assay [2] it was 1.22; in [3] it was 0.631; in [4], 0.947; in [5], 1.35; in assay [6], 0.449. The composite z-score in assay [8] is 0.231; in assay [9], 1.12; in assay [11], 0.823; in [16], 1.11; in assay [17] it was 0.442; in assay [18], 0.673. Besides, the figures for the composite z-score in assay [19] and in [20] were 0.57 and 0.26, respectively. In addition, the z-score in [7] is -0.418; in assay [10] it was -2.5 (inactive); in assay [12], -5.15 (inactive); in assay [13], -0.421 (inactive); in assay [14] it was 0.825 (inactive); in assay [15] it was -1.47 (inactive).
